Assay outcomes: PubChem BioAssay, The Scripps Research Institute Molecular Screening Center
FBW7 activator – FBW7 E3 ligase activators, primary screen, biochemical, AlphaScreen, human | F-box/WD repeat-containing protein 7 (Homo sapiens), Q969H0 | AlphaScreen FBW7–phospho-cyclin E peptide binding, activator screen | normalized activity (activation), % at 26.1 µM | 650,000 tested, 0.13% active | AID 1259310, 2017; in the data active = normalized activity above about 1.9%;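 note: purified mutant Fbw7 with reduced substrate affinity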
Target sequence (Q969H0 whole entry, looked up): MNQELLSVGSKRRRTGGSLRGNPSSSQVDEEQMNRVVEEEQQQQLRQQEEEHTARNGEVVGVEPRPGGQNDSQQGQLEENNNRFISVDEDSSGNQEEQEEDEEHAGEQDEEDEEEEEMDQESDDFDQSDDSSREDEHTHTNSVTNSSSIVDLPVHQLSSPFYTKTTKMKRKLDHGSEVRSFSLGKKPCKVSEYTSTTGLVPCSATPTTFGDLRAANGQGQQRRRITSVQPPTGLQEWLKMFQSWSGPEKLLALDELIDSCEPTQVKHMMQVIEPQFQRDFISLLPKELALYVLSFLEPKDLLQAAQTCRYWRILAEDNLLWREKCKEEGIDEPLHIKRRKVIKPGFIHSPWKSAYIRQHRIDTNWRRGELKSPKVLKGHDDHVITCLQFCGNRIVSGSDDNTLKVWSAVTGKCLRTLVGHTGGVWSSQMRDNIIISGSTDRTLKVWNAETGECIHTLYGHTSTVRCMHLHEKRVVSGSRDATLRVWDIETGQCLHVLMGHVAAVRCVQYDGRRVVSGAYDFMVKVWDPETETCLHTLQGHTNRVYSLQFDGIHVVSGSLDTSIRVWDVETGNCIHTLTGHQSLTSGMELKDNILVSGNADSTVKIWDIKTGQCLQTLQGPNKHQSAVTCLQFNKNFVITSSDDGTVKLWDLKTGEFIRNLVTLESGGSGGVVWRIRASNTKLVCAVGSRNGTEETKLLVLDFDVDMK
MITF inh – MITF inhibitors, primary screen, biochemical, AlphaScreen, human; inhibition, % at 2.6 µM; Microphthalmia-associated transcription factor (Homo sapiens), O75030; 650,000 tested, 0.91% active; AID 1259374, 2018; AlphaScreen MITF homodimerization, bead proximity signal; in the data active = inhibition above about 50%
GPR151 ag – activators of human GPR151, primary screen, cell-based, PathHunter beta-arrestin, luminescence; PathHunter beta-arrestin GPR151 cells; 650,000 tested, 1% active; G-protein coupled receptor 151 (Homo sapiens), Q8TDV0; activation, % at 11.2 µM; in the data active = activation above about 4.9%
TEAD-YAP block – TEAD-YAP interaction inhibition, primary screen, TEAD-YAP interaction inhibitor project, luminescence, HEK-TIYL cells; inhibition, % at 9.12 µM; TEAD-Gal4/YAP UAS-luciferase luminescence; 640,000 tested, 1.4% active; AID 1259422, 2018; in the data active = inhibition above about 32%
Large screens that a line does not name were inactive; ! = not active in a repeat. Compounds with a hit are over-represented: about 3.5% of the library has one in this group of screens.

Oc1ccc(CN2CCN(Cc3ccccc3)CC2)c2cccnc12	MITF inh 95
O=C(c1ccc(F)cc1)N1CCN(Cc2ccc(Cl)cc2)CC1	none
Cc1nc2sc3c(c2c(=O)n1/N=C/c1ccc(O)cc1O)CCCC3	none
CC(=O)Nc1ccc(-c2csc(Nc3ccc([N+](=O)[O-])cc3)n2)cc1	none
CC1(C)CC(=O)C(C=NCc2ccccc2)=C(O)C1	none
CCCOc1ccc(CSc2n[nH]c(C)n2)cc1	TEAD-YAP block 82
O=C(Nc1nnc(-c2ccc3c(c2)OCCO3)o1)c1ccccc1Br	TEAD-YAP block 68
CCOC(=O)c1c(NC(=O)c2nc(S(C)(=O)=O)ncc2Cl)sc(C)c1C	none
COc1ccc(C2CC(C(F)(F)F)n3nc(C(=O)Nc4cc(C)ccc4C)cc3N2)cc1 (stereo unspecified)	none
CC(=O)C1=C(O)C(=O)N(c2nc3ccccc3s2)C1c1ccccc1F (stereo unspecified)	none
CCOC(=O)C1=C(C)NC2=C(C(=O)c3ccccc32)C1c1cc(OC)c(OC)c(OC)c1 (stereo unspecified)	TEAD-YAP block 53
COc1ccc(C(=O)NNC(=O)COc2ccc(Br)c(C)c2)cc1	none
N#Cc1nc(N2CCCCC2)nc(N2CCCCC2)n1	none
CNC(=O)C(Sc1nnc(Nc2ccc(Oc3ccccc3)cc2)s1)C(C)=O (stereo unspecified)	none
COC(=O)C1Sc2[nH]c(=O)sc2C(c2cccc([N+](=O)[O-])c2)C1C(=O)OC (stereo unspecified)	none
CCn1nc(C)c(CNC(=O)c2ccc(OC3CCN(Cc4ccccn4)CC3)cc2)c1C	TEAD-YAP block 52
O=[N+]([O-])c1ccc2[nH]c(O)c(N=Nc3ccc(S(=O)(=O)O)cc3)c2c1	MITF inh 60
COc1ccc(C(=O)NC2CCSC2=O)cc1[N+](=O)[O-] (stereo unspecified)	FBW7 activator 2.0
COc1ccc(CCNC(=O)CN2CCC(c3nnc(C(C)C)o3)CC2)cc1OC	none
Cc1ccc(Nc2c([N+](=O)[O-])c(=O)oc3ccccc23)cc1	none
CCCNC(=O)CSc1nc(-c2ccco2)cc(C(F)(F)F)n1	none
O=[N+]([O-])c1ccc(Cl)c(-n2cnnn2)c1	TEAD-YAP block 59.2
CC(C)N(CCNc1ncnc2c1nc(Nc1ccccn1)n2C(C)C)C(C)C	none
CC(C)n1c(/C=N/Nc2nc3ccccc3[nH]2)nc2ccccc21	TEAD-YAP block 37
CN1CCN(C(=O)c2c(NC(=O)c3ccccc3F)sc3c2CCC3)CC1	none
CSc1nc(N2CCCC2)c2cnn(CCNC(=O)c3c(F)cccc3Cl)c2n1	none
OC1CCC(Nc2nccn3c(-c4ccc5c(c4)OCO5)cnc23)CC1 (stereo unspecified)	FBW7 activator 1.9
CC(C)(C)NC(=O)C(=O)N/N=C/c1ccccc1O	MITF inh 53
Cc1ncc(CO)c(/C=N/NC(=O)c2cc(O)c(O)c(O)c2)c1O	MITF inh 99
COc1cc(C(=O)NN=C(C2CC2)C2CC2)cc(OC)c1OC	TEAD-YAP block 59
CC(C)c1cc(=O)[nH]c(-n2nc(C3CC3)cc2NC(=O)C(C)(C)C)n1	TEAD-YAP block 57
CN1CCN(CCCOc2ccc(Cc3ccccc3)cc2)CC1	none
CCOC(=O)C1=C(C)N=c2s/c(=C\c3ccc(-c4ccc(Br)cc4)o3)c(=O)n2C1c1ccc(OC)cc1OC (stereo unspecified)	none
COc1ccc(NC(=O)c2cnc(N3CCN(c4ccccn4)CC3)c3ccccc23)cc1Cl	none
Cc1ccc(-n2nnc(-c3nc(-c4ccccc4)no3)c2N)c(C)c1	none
Cc1ccccc1-c1ccc(N2CCN(S(C)(=O)=O)CC2)nn1	TEAD-YAP block 45
N/C(=N\N=C\c1ccc(O)c(O)c1)SC1CC(=O)N(c2ccc(C(=O)O)cc2)C1=O (stereo unspecified)	MITF inh 82
O=C(CCCNc1ccccc1)N/N=C/c1ccccc1O	none
Cn1nc(CC(=O)Nc2ccc(F)c(Cl)c2)c2ccccc2c1=O	FBW7 activator 1.9
CN(C)S(=O)(=O)c1cccc2nonc12	none
CCC(SC1=NCCS1)C(=O)Nc1nnc(C)s1 (stereo unspecified)	none
Cc1ccccc1S(=O)(=O)Nc1cc(Br)cc2cccnc12	TEAD-YAP block 36
Cc1ccc(S(=O)(=O)n2nc(OC(=O)c3ccc(-c4ccccc4)cc3)cc2N)cc1	none
CNC[C@H](O)c1ccc(O)c(O)c1	MITF inh 56.2!
Cc1c(C(=O)O)[nH]c2c1C(=O)CC(c1ccc(Cl)cc1)C2 (stereo unspecified)	none
CCOC(=O)c1cc2c(c(CSc3nc4ccccc4c(=O)n3Cc3ccccc3)c1)OCOC2	none
COc1ccc(NC(=O)CNCCO)c(OC)c1	none
N#Cc1cc2cc3c(cc2nc1SCC(=O)Nc1ccccc1F)OCCO3	TEAD-YAP block 54
Cc1ccc(Nc2nc(N3CCOCC3)c3ccccc3n2)cc1Cl	none
COc1cc(CN2CCCCC2)cc(I)c1O	none
N#C/C(=C\c1ccc(OCC(=O)NCC2CCCO2)cc1)C(=O)NCCc1ccccc1 (stereo unspecified)	FBW7 activator 2.0
COC(=O)c1nn(-c2ccc(C)c(C)c2)cc1O	TEAD-YAP block 54
Cc1[nH]cnc1CN1CCCC(C(=O)c2ccc(Oc3ccccc3)cc2)C1 (stereo unspecified)	TEAD-YAP block 33
Cc1ccccc1-c1nc2cc(NC(=O)c3cc([N+](=O)[O-])ccc3Cl)ccc2o1	TEAD-YAP block 33.3
Cc1cccc(C(=O)/C(C#N)=N/Nc2c(C)n(C)n(-c3ccccc3)c2=O)c1	TEAD-YAP block 42
COc1cc(C)c(S(=O)(=O)N2CCc3ccccc32)cc1C	TEAD-YAP block 50
CC(Sc1nnc(C(F)(F)F)n1N)C(=O)NC(c1ccccc1)c1ccccc1 (stereo unspecified)	TEAD-YAP block 33
COc1cccc(-c2cnc3ccc(NCC4CC4)nn23)c1	TEAD-YAP block 47
CCN1CCN(CCOc2ccccc2-c2ccccc2)CC1	none
CCc1ccc(CN2C[C@@H](n3cnnn3)C[C@H]2C(=O)NCCc2ccccc2OC)cc1	none
Cc1ccc2c(c1)-c1c(cnn1CC(=O)Nc1ccc(F)cc1)CO2	none
Nn1c(SCC(=O)NC2CCCc3ccccc32)nnc1C(F)(F)F (stereo unspecified)	TEAD-YAP block 34
c1ccc(CNc2ccnc3c(-c4ccc5c(c4)OCO5)cnn23)nc1	FBW7 activator 1.9
